Hit rate of the full screen: of about 310,000 compounds, about 14,000 (4.5%) showed an effect of 50% or more. The effect is printed as a negative number. Many of the other results were omitted from the sample, so strong results are more common in it than they were.

The values that follow come from PMC4336329 (PLoS ONE, 2015).
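Also: peak tail current of the secondary pulse compared with the same well before compound.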

The target of this experiment is human ether-à-go-go-related gene (hERG) potassium channel (human, UniProt Q12809). Nature of the experiment: primary screen, population patch clamp on CHO cells stably expressing hERG; higher = less effect of the substance.
human ether-à-go-go-related gene (hERG) potassium channel, sequence (Q12809 whole entry, looked up): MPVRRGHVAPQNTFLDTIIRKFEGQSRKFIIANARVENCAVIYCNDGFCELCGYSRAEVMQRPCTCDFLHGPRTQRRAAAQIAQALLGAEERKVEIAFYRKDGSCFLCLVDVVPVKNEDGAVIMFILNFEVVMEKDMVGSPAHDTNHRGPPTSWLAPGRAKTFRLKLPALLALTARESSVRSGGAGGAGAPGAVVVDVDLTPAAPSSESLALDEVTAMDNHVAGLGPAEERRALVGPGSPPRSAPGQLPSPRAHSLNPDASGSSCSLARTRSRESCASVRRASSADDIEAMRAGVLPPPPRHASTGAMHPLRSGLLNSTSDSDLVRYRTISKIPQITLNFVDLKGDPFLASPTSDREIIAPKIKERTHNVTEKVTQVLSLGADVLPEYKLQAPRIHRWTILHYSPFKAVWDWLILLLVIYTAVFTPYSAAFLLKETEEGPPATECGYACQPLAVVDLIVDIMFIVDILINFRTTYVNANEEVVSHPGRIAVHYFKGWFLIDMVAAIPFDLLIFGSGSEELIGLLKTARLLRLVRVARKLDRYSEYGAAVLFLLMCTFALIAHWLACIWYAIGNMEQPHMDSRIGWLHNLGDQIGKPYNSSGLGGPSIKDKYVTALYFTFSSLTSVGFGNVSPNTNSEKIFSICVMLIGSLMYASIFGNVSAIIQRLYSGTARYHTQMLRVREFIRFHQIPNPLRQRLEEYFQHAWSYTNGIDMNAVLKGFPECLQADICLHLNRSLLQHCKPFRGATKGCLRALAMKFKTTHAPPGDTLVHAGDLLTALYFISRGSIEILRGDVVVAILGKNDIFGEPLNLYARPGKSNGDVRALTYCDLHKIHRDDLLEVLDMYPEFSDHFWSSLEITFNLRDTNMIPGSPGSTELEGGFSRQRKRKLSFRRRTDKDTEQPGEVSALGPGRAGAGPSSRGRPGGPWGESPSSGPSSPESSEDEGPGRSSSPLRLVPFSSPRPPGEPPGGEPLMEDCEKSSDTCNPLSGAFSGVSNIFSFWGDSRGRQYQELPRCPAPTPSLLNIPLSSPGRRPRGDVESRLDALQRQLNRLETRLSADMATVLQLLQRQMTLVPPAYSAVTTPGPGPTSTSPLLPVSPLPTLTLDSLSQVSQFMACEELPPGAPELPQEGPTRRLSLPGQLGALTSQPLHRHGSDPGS
In the case of `COc1cc(CNC(C)C)ccc1OCC(=O)Nc1cccc2ccccc12`, the “hERG current change (%, negative = inhibition) at 10uM” value is -27.2%.
Then `CC(C)CNc1nc(S(=O)(=O)c2ccccc2)c(Cl)s1`, with -11.5%; and `CSc1ccc(CNc2cccc3ccccc23)cc1`, with 2.23%.
Regarding `COc1ccc(NC(C)=O)cc1S(=O)(=O)N1CCN(C(=O)c2ccccc2F)CC1`, the “hERG current change (%, negative = inhibition) at 10uM” value worked out at -7.16%.
`O=C(NCCCN1CCOCC1)c1sc2cc([N+](=O)[O-])ccc2c1Cl`: the “hERG current change (%, negative = inhibition) at 10uM” value is reported as -54%.
As to `Cc1cccc(C)c1NC(=S)N1CCCN(C)CC1`, the “hERG current change (%, negative = inhibition) at 10uM” value stood at 15.2%.
Consider `Cc1cc(OCC(=O)NCCCn2ccnc2)c2c(C)c(C)c(=O)oc2c1`, for which the “hERG current change (%, negative = inhibition) at 10uM” value is given as -63.6%.
With `CC(C)(C)c1cc(NCCCn2ccnc2)n2ncc(-c3ccccc3)c2n1`, the “hERG current change (%, negative = inhibition) at 10uM” value was -18%.
Then `CCCn1c(N)c(C(=O)COC(=O)c2c(C)noc2C)c(=O)n(C)c1=O`, with -21%; and `O=C(Cc1ccccc1)N1CCC(C(=O)N2CCN(c3ccc(F)cc3)CC2)CC1`, with -56.6%; and `CCCc1[nH]n(-c2nc3ccccc3s2)c(=O)c1C=NCC(C)C`, with -75.4%.
Consider `COc1ccc(C2C(=O)N(C3CCCCC3)CC(=O)N2Cc2ccco2)cc1` (stereo not shown), for which the “hERG current change (%, negative = inhibition) at 10uM” value is on record as -53.7%.
In the case of `CC(C)(C)OC(=O)N1CCC(CC2CC(c3ccccc3)=NO2)(C(=O)NCc2ccccc2)CC1` (stereo not shown), the “hERG current change (%, negative = inhibition) at 10uM” value was found to be -18.3%.
As to `CCC(=O)N1CCc2cc(S(=O)(=O)CCC(=O)NCc3ccc4c(c3)OCO4)ccc21`, the “hERG current change (%, negative = inhibition) at 10uM” value is 0.659%.
In the case of `COc1ccccc1NC(=O)CSc1nnc(C2CCCCC2)n1N`, the “hERG current change (%, negative = inhibition) at 10uM” value is 5.54%.
To `CCC(C(=O)NC(C)(C)C)N(C(=O)Cn1nnc(-c2cccs2)n1)c1cnc2ccccc2c1` (stereo not shown) belongs -13.3%; to `O=C(CSc1nncn1-c1ccccc1)N1CCCC1`, 2.66%; to `CN(CC1CCCN(CCc2ccc(F)cc2)C1)C(=O)CCC(F)(F)F` (stereo not shown), -63%.
As to `COc1cccc(CN2CCN(Cc3cc(OC)c(OC)cc3OC)CC2)c1.O=C(O)C(=O)O`, the “hERG current change (%, negative = inhibition) at 10uM” value is given as -29.1%.
Take `COc1cccc(CC(=O)NC2CCCN(Cc3ccccc3F)C2)c1` (stereo not shown): the “hERG current change (%, negative = inhibition) at 10uM” value is -5.72%.
On to `CCCCNC(=O)Nc1ccc(Br)cn1`, for which the “hERG current change (%, negative = inhibition) at 10uM” value is -16.2%.
In the case of `CCCCCCCNC(=O)CC(NS(=O)(=O)c1ccc(NC(C)=O)cc1)C(C)C` (stereo not shown), the “hERG current change (%, negative = inhibition) at 10uM” value is given as 3.19%.
For `CCOC(=O)C1=C(c2ccccc2)Nc2ncnn2C1c1ccc(OC)c(OC)c1OC` (stereo not shown), the “hERG current change (%, negative = inhibition) at 10uM” value was -5.55%.
For `COc1ccc2c(C)cc(N3CCN(c4ccc(F)cc4)CC3)nc2c1`, the “hERG current change (%, negative = inhibition) at 10uM” value is listed as -25.7%.
To `CC[n+]1c(/C=C/c2ccc(OC)c(OC)c2)ccc2ccccc21.[I-]` belongs 23.5%; to `Cc1nc(N)c(C#N)c(-c2ccccc2)c1C`, -10.4%; to `O=C(Nc1ccccc1C(=O)Nc1ccccc1)c1cccs1`, -0.413%.
For the compound `CCOC(=O)N1N=C(c2ccccc2)CC1(O)C(C)(F)F` (stereo not shown), the “hERG current change (%, negative = inhibition) at 10uM” value is given as 12.1%.
To `O=C(NCC(c1cccs1)N1CCOCC1)c1cn(-c2ccccc2)nc1-c1ccc(F)cc1` (stereo not shown) belongs -1.67%; to `COc1ccc(NC(=O)C(CCSC)N2C(=O)c3ccccc3C2=O)cc1` (stereo not shown), -10.3%; to `COCCN(C(=O)CSc1nnc(C)n1-c1ccc(C)cc1)c1c(N)n(Cc2ccccc2)c(=O)[nH]c1=O`, -2.83%.
Turning to `O=C(NCC(=O)N(CCc1ccccc1)C(C(=O)NC1CCCCC1)c1ccncc1)c1ccco1` (stereo not shown), the “hERG current change (%, negative = inhibition) at 10uM” value is on record as -54.6%.
To `Cc1ccccc1Cn1cc(NC(=O)CCCn2nc([N+](=O)[O-])cc2C)cn1` belongs -7.52%.
For `CCC(C)[C@H](NC(=O)NCc1ccccc1Cl)C(=O)OC` (stereo partly shown), the “hERG current change (%, negative = inhibition) at 10uM” value was found to be 12%.
Take `Cn1c(SCc2nc3ccccc3s2)nnc1-c1cccs1`: the “hERG current change (%, negative = inhibition) at 10uM” value is given as -36%.
Take `CCOC(=O)c1ccc(NS(=O)(=O)c2c(C)[nH]c(C)c2C(=O)N2CCCCC2)cc1`: the “hERG current change (%, negative = inhibition) at 10uM” value is on record as 7.73%.
Then `O=C1c2ccc(-c3ccc4c(c3)C(=O)N(CCO)C4=O)cc2C(=O)N1CCO`, with 14.6%.
For `CCCCCn1c(N2CCN(c3cccc(Cl)c3)CC2)nc2c1c(=O)[nH]c(=O)n2C`, the “hERG current change (%, negative = inhibition) at 10uM” value is listed as -29.2%.
With `CCCN(CCC)C1Sc2ccc(C(=O)OC)cc2NC1=O` (stereo not shown), the “hERG current change (%, negative = inhibition) at 10uM” value is -9.31%.
On to `C=CCSc1n[nH]c(-c2ccc(OCCCC)cc2)n1`, for which the “hERG current change (%, negative = inhibition) at 10uM” value is on record as -7.32%.
Consider `O=C(c1ccc2c(c1)OCO2)C1CCCN(Cc2cccc(C(F)(F)F)c2)C1` (stereo not shown), for which the “hERG current change (%, negative = inhibition) at 10uM” value is -20.5%.
With `CCCc1nc(N)c(C#N)c(-c2ccco2)c1CC`, the “hERG current change (%, negative = inhibition) at 10uM” value is recorded as 14.3%.
Consider `O=[N+]([O-])c1ccc(NC(=S)N2CCN(S(=O)(=O)c3ccccc3)CC2)cc1`, for which the “hERG current change (%, negative = inhibition) at 10uM” value is listed as -24.6%.
Take `COc1ccc(C(=O)NC2CCN(C(=S)Nc3cccc(C)c3C)CC2)cc1`: the “hERG current change (%, negative = inhibition) at 10uM” value is recorded as 0.204%.
To `O=C(O)CC(CC(=O)Nc1ccc(C(=O)O)cc1)c1ccccc1` (stereo not shown) belongs 12.9%.
To `Cc1ccc(OCC(O)CN2CCOCC2)cc1` (stereo not shown) belongs 8.2%; to `COc1ccc(CCNCc2c(OC)ccc3ccccc23)cc1.O=C(O)C(=O)O`, -44.9%; to `Br.CCN(CC)CCn1c(=N)n(CC(=O)c2ccc(C)cc2)c2ccccc21`, -40.8%.
To `CCCNc1c(NS(=O)(=O)c2ccc(Br)cc2)c(=O)oc2ccccc12` belongs -34.7%.
Turning to `O=C(Nc1cccc(Cl)c1)N1CCCC1`, the “hERG current change (%, negative = inhibition) at 10uM” value turned out to be 5.7%.
In the case of `CC1CN(CCCSc2ccc(Cl)cc2)CC(C)O1.O=C(O)C(=O)O` (stereo not shown), the “hERG current change (%, negative = inhibition) at 10uM” value came out at -47.9%.
Then `COCc1ccc(CN2CCCC(CCC(=O)NCc3ccc(C)o3)C2)o1` (stereo not shown), with -16.7%; and `CCCCCCn1c(SCCN2CCOCC2)nc2c1c(=O)[nH]c(=O)n2C`, with -74.6%.
With `Clc1ccc(CN2CCCCCCC2)cc1`, the “hERG current change (%, negative = inhibition) at 10uM” value is given as -33.1%.
As for `Cl.O=C(OCCN1CCOCC1)c1cccs1`, the “hERG current change (%, negative = inhibition) at 10uM” value is 6.58%.
As for `COc1ccc(CC(=O)NC(C)C2COc3ccccc3O2)cc1OC` (stereo not shown), the “hERG current change (%, negative = inhibition) at 10uM” value is recorded as -0.81%.
To `COc1ccc([N+](=O)[O-])cc1NC(=O)C(C)OC(=O)C1CC(=O)N(Cc2ccco2)C1` (stereo not shown) belongs -57.4%.
Regarding `O=C(N/C(=C/c1ccc([N+](=O)[O-])cc1)C(=O)N1CCOCC1)c1ccco1`, the “hERG current change (%, negative = inhibition) at 10uM” value is given as -70.1%.
`Cl.c1ccc2c(CN3CCCCCC3)c[nH]c2c1`: the “hERG current change (%, negative = inhibition) at 10uM” value was -18.1%.
Turning to `Cc1ccc(S(=O)(=O)N2CCCC2)cc1C(=O)NCc1ccccn1`, the “hERG current change (%, negative = inhibition) at 10uM” value is 5.54%.
Take `CCCn1c(=N)n(CC(=O)c2cccs2)c2ccccc21`: the “hERG current change (%, negative = inhibition) at 10uM” value is -22%.
As for `COCCNC(=O)c1ccc(C)c(NC(=O)C2=C(C)OCCS2)c1`, the “hERG current change (%, negative = inhibition) at 10uM” value came out at 21.1%.
As to `CN(CC(=O)Nc1c(Cl)cccc1Cl)C(=O)c1ccncc1`, the “hERG current change (%, negative = inhibition) at 10uM” value is on record as 19.4%.
`COc1ccc(CCNC(=O)C(=O)NCc2cccs2)cc1OC`: the “hERG current change (%, negative = inhibition) at 10uM” value turned out to be 8.95%.
Then `O=C(/C=C/c1ccc([N+](=O)[O-])s1)N1CCCCC1`, with -38.7%; and `CCOc1ccc(C(=O)C(C)OC(=O)CN2C(=O)NC(C)(C)C2=O)cc1` (stereo not shown), with -7.23%; and `CCCn1c(N)c(C(=O)CN(C)CC(=O)Nc2cccc(F)c2)c(=O)[nH]c1=O`, with -75.1%.
Turning to `CCOC(=O)C1CCCN(C(=O)/C=C/c2ccc([N+](=O)[O-])cc2)C1` (stereo not shown), the “hERG current change (%, negative = inhibition) at 10uM” value was -64.8%.
Then `Fc1ccccc1-c1csc(=Nc2cccnc2)n1CC1CCCO1` (stereo not shown), with -16.8%.
With `O=C(CCc1ccccc1)NCC(=O)N/N=C/c1ccc(O)cc1O`, the “hERG current change (%, negative = inhibition) at 10uM” value worked out at -8.41%.
For `CCN(CC)CCn1c(SCC(=O)Nc2ccc3c(c2)CCC3)nc2ccccc2c1=O`, the “hERG current change (%, negative = inhibition) at 10uM” value is -83%.
Take `Cc1ccc(-c2cnn(-c3cccc(C(F)(F)F)c3)c2N)cc1`: the “hERG current change (%, negative = inhibition) at 10uM” value is -3.62%.
Consider `CC1(C)Cc2cccc(OCC(=O)OCC(=O)c3ccccc3)c2O1`, for which the “hERG current change (%, negative = inhibition) at 10uM” value is recorded as 1.43%.
With `O=C(c1cc(-c2ccccc2)nc2ccccc12)N1CCCC1`, the “hERG current change (%, negative = inhibition) at 10uM” value was 2.55%.
For `CN1CCN(c2ccc(S(=O)(=O)N3CCCCC3)cc2NC(=O)c2cccc([N+](=O)[O-])c2)CC1`, the “hERG current change (%, negative = inhibition) at 10uM” value is reported as -65.8%.
For `CCCCNC(=O)CSc1nc2cc3c(cc2c(=O)n1CCCN(CC)CC)OCO3`, the “hERG current change (%, negative = inhibition) at 10uM” value was -62.6%.
As to `COc1cc(CN2CCC(C(=O)N3CCN(c4ccccc4F)CC3)CC2)ccc1O.O=C(O)C(=O)O`, the “hERG current change (%, negative = inhibition) at 10uM” value is recorded as -19.9%.
As for `Cc1sc2ncnc(N3CCC(C(=O)N(C)CC(=O)Nc4ccc(Cl)c(C(F)(F)F)c4)CC3)c2c1C`, the “hERG current change (%, negative = inhibition) at 10uM” value is on record as 3.47%.
Then `O=c1nc2ccccc2c(NS(=O)(=O)c2ccccc2)n1-c1ccccc1`, with 2.7%.
To `Cc1c2cnn(CC(=O)N3CCC4(CC3)OCCO4)c(=O)c2c(C)n1Cc1cccc(Cl)c1` belongs 1.18%; to `Cc1cc(Nc2c(C#N)c(N)nn2C)ccc1F`, 6.99%; to `CCOc1cc(CNC(C)(C)C)ccc1OCC(=O)Nc1cccc(C(F)(F)F)c1.Cl`, -13.7%.
Regarding `Brc1ccc(CSc2ccc3nnc(-c4ccccn4)n3n2)cc1`, the “hERG current change (%, negative = inhibition) at 10uM” value is listed as -67.1%.
`CCOc1ccc(C(=O)COC(=O)CC)cc1`: the “hERG current change (%, negative = inhibition) at 10uM” value is 4.46%.
On to `Cc1ccc(C(c2nnnn2CC2CCCO2)N2CCN(Cc3ccccc3)CC2)cc1` (stereo not shown), for which the “hERG current change (%, negative = inhibition) at 10uM” value is recorded as -74.9%.
As for `Cn1c(CN2CCCCC2)nc2cc([N+](=O)[O-])ccc21`, the “hERG current change (%, negative = inhibition) at 10uM” value was -0.791%.
In the case of `CCOC(=O)c1ccc(N=c2sc(C(=O)OC)cc(=O)n2Cc2ccco2)cc1`, the “hERG current change (%, negative = inhibition) at 10uM” value is 13.7%.
Take `CC(=O)c1ccc(N2Cc3ccccc3C2)cc1`: the “hERG current change (%, negative = inhibition) at 10uM” value is -2.58%.
